# Assay results taken from PubChem BioAssay AID504374 (National Center for Advancing Translational Sciences (NCATS), 2011).
# Where “and” joins values, the source holds several entries; their conditions need not be identical. Identical values can stand only once. The campaign covered roughly 1,500 compounds. About 100 (6.7%) were called active. Entries that show only a call come without a potency. Roughly 7% stayed inconclusive and do not appear here. Calls come from the whole dose curve; as a rule, active = well fitted inhibition curve with a large enough effect; inconclusive = small, poorly fitted or top-dose-only effect, or effect the other way; inactive = flat fitted curve, though single readings scatter. The sample as a whole holds a higher share of actives than the screen did.
# Molecular target: Runt-related transcription factor 1 (Homo sapiens) + Core-binding factor subunit beta (Homo sapiens) (UniProt Q01196+Q13951)
# Sequence (Q01196 whole entry, looked up): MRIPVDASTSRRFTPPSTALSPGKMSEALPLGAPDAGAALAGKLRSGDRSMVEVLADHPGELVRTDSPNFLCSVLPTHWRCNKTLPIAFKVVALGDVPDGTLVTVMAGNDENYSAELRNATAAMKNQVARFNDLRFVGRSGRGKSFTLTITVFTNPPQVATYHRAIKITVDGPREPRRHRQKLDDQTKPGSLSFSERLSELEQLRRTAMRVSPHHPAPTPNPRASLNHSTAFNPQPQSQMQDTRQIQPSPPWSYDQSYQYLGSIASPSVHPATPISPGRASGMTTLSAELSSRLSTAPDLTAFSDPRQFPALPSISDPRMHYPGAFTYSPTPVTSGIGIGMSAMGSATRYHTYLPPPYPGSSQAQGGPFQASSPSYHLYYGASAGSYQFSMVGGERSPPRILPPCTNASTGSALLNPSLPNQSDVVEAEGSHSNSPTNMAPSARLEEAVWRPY
# Sequence (Q13951 whole entry, looked up): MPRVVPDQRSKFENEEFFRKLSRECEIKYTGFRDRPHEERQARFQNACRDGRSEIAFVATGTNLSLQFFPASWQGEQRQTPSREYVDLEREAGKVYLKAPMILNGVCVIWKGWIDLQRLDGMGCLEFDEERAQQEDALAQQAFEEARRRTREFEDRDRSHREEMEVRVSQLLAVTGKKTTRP
# Assay: qHTS Assay for Compounds Blocking the Interaction Between CBF-beta and RUNX1 for the Treatment of Acute Myeloid Leukemia: Hit Validation; note: nearly all actives have a fitted effect of over 60% in size
# Details: AlphaScreen CBFb-His/RUNX1-biotin binding; series mostly up to 59.8 µM
# From the text: NIH Chemical Genomics Center [NCGC]
# NIH Molecular Libraries Probe Production centers Network [MLPCN]
# Assay Submitter (PI): Paul Liu
# Core Binding Factor (CBF) abnormalities are associated with 20-25% of all acute myeloid leukemias (AML), of which 5-10% are further sub classified as acute myelomonocytic leukemia with eosinophilia, also known as M4Eo in the FAB classification scheme. This subtype of leukemia is usually associated with chromosome 16 inversion (p13:q22). Chromosome 16 inversion results in formation of the fusion oncogene CBFB-MYH11, which encodes the fusion protein CBF-beta-SMMHC.
# It has been hypothesized that the interference of CBF-beta and RUNX1 binding could have therapeutic implications for patients with CBF mediated leukemias. We developed a CBF-beta and RUNX1 binding assay in AlphaScreenTM format and optimized it for high throughput screening to search for inhibitors. The goal of this project is to screen MLPCN's compound collection (MLSMR) for identifying the inhibitors of the interaction between CBF-beta and RUNX1 proteins as research probes. If these probes work well in the animal models, the ultimate goal of this project is to development a new drug treatment for this disease.
# This assay can not be used to assess how apparent inhibitors interfere with protein binding, and whether inhibitors specifically bind to either protein. Disruption of this protein-protein interaction, through any mechanism, is the intended target activity.
# The present data set was run to confirm the activity of hits from the primary screen.
# NCGC Assay Protocol Summary:
# Step, Parameter, Description
# (1) Reagent, 3 uL CBFb-His/RUNX1-biotin mix incubated together for 20 minutes at room temperature (30 nM each)
# (2) Compound or control, 23 nL compound stock solution
# (3) Incubation, 15 minutes at Room temperature
# (4) Reagent, 1 uL 50 ng each of beads (Nickel beads and streptavidin beads)
# (5) Incubation, 90 minutes at Room temperature
# (6) Detection, Excitation=365 nm Emission=440 nm, Envision reader in AlphaScreenTM mode
# Keywords: MLSMR, MLPCN, NIH Roadmap, qHTS, NCGC, Core binding factor, CBF, CBF-beta, Acute myeloid leukemia
# Potency is the fitted concentration of half-maximal effect.
row,SMILES,Potency
1,CC[N+](C)(CC)CCC[n+]1c(-c2ccccc2)c2cc(N)ccc2c2ccc(N)cc21,1.12 µM (active)
2,NC(Cc1cc(O)c(O)cc1O)C(=O)O (stereo not drawn),2.51 µM (active)
3,CCOP(=O)(Cc1cc(C(C)=O)c(C)o1)OCC,inactive
4,O=C(OCC1O[C@@H](OC(=O)c2cc(O)c(O)c(O)c2)[C@@H](OC(=O)c2cc(O)c(O)c(O)c2)[C@@H](OC(=O)c2cc(O)c(O)c(O)c2)[C@@H]1OC(=O)c1cc(O)c(O)c(O)c1)c1cc(O)c(O)c(O)c1 (stereo partly drawn),0.0631 µM (active)
5,CCCCn1c(O)c(C(CC)=NCCCn2ccnc2)c(=O)[nH]c1=O,inactive
6,CCCCCCn1c(O)c(/C=N/N2CCCCCC2)c(=O)[nH]c1=O,inactive
7,Cc1cc(C(=O)Nc2ccccc2)nn1C(C)(C)C,inactive
8,CN(N=O)c1ccc(O)c(O)c1,1.26 µM (active)
9,Cn1c(O)c(/C=N/N2CCOCC2)c(=O)[nH]c1=S,inactive
10,CC1CN=C(Nc2ccc(F)c(Cl)c2)S1 (stereo not drawn),inactive
11,Cn1c(O)c(C(=Nc2ccc(F)cc2)c2ccccc2)c(=O)n(C)c1=O,inactive
12,CCC1(C(=O)c2ccc(C)cc2)C2c3ccccc3OC(=O)C21C(=O)O (stereo not drawn),inactive
13,COP(=O)(Cc1ccc(C#N)o1)OC,inactive
14,COc1cc(CN=Cc2c(O)n(C(C)(C)C)c(=O)[nH]c2=O)cc(OC)c1,inactive
15,CCN1CCN(c2nc([N+](=O)[O-])nn2C)CC1,inactive
16,CCC(=NCc1cc(OC)cc(OC)c1)c1c(O)n(C2CCCCC2)c(=O)[nH]c1=O,inactive
17,CN1C(=O)C(=Cc2cccnc2)C(=O)N(C)C1=O,inactive
18,CCCCn1c(O)c(/C=C2/C=CC=N2)c(=O)[nH]c1=O,inactive
19,O=C(O)CCCCC1SCC2NC(=O)NC21 (stereo not drawn),0.0562 µM (active)
20,CC(=O)CC(c1ccccc1[N+](=O)[O-])c1c(O)c2ccccc2oc1=O (stereo not drawn),inactive
21,CCN1CCc2ccccc2C1,inactive
22,CNC(=O)O/N=C(\C)Cc1nnn(-c2cc(C)on2)n1,inactive
23,C/C=C/CC1(CC)C(=O)NC(=S)NC1=O,inactive
24,COCc1cc(OC(=O)N(C)C)nc(-c2ccc(C)c(Cl)c2)n1,inactive
25,CC(C)[C@H]1C(=O)N2CCC[C@H]2[C@]2(O)O[C@](NC(=O)[C@@H]3C=C4c5cccc6[nH]cc(c56)C[C@H]4N(C)C3)(C(C)C)C(=O)N12,6.87 µM (active)

row,SMILES,Potency
1,O=c1[nH]c(=S)[nH]c(O)c1/C=N/N1CCOCC1,inactive
2,CNC(=O)Oc1ccc(N(C)C)cc1C(C)C,inactive
3,CN(N=O)c1cc(O)ccc1O,inactive
4,COc1cccc(C(=O)N2CCC3(CC2)OCCO3)c1,inactive
5,COCc1cc(OC(=O)N(C)C)nc(-c2ccccc2)n1,inactive
6,CC(C)OP(=O)(Oc1ccc(C(O)C(Cl)(Cl)Cl)cc1)OC(C)C (stereo not drawn),inactive
7,Cc1cc(OC(=O)N(C)C)nc2c1c(C)nn2C,inactive
8,C=CCn1c(O)c(C(C)=NCC2CCCO2)c(=O)[nH]c1=O (stereo not drawn),inactive
9,O=C(O)COc1ccccc1/C=C1\C(=O)NC(=O)N(CCC2=CCCCC2)C1=O,inactive
10,CCCCCCn1c(O)c(C=Nc2ccccc2N2CCOCC2)c(=O)[nH]c1=S,inactive
11,CCC(=NCc1ccco1)c1c(O)n(-c2ccccc2C)c(=O)[nH]c1=O,inactive
12,Cc1cccc(-n2c(O)c(/C=N/Nc3nc4c(c(=O)n(C)c(=O)n4C)n3C)c(=O)[nH]c2=S)c1,0.891 µM (active)
13,C[C@H]1CC[C@H]2NCCN[C@H]2C1,inactive
14,CCOC(=O)C(O)(c1ccc(NC(=O)c2ccc(Cl)c(Cl)c2)cc1)C(F)(F)F (stereo not drawn),inactive
15,Cc1cccc(N2C(=O)NC(=O)/C(=C\c3ccc(N4CCOCC4)cc3)C2=O)c1,inactive
16,Cc1cc(OC(=O)N(C)C)nc(-c2ccc(C)c(Cl)c2)n1,inactive
17,CCn1c(O)c(C=NCCN2CCOCC2)c(=O)[nH]c1=S,inactive
18,O=C1/C(=C\c2cccnc2)N2CCC1CC2,inactive
19,CCOC(=O)[C@]1(C#N)[C@@H]2C=CC(C(N)=O)=CN2[C@@H](C(N)=O)[C@@H]1c1ccc(F)cc1,inactive
20,COc1ccc(CN2C(=O)NC(=O)/C(=C/c3ccc(OC)c(OC)c3OC)C2=O)cc1,inactive
21,CCC(C)n1c(O)c(C=NCCc2ccccc2)c(=O)[nH]c1=S (stereo not drawn),inactive
22,CCCCNC(=O)Oc1c(Br)cc2sc(=O)oc2c1Br,6.12 µM (active)
23,CCCCc1ccc(C(=O)O)nc1,6.31 µM (active)
24,Cc1nc(SCc2c(Cl)cccc2Cl)nc(OC(=O)N(C)C)c1C,inactive
25,O=c1c2ccccc2nc(Cc2cccc([N+](=O)[O-])c2)n1-c1ccc(O)cc1,inactive

row,SMILES,Potency
1,CC(C)(C)n1cc(C(=O)c2ccccc2)cc1-c1ccccc1,inactive
2,N=Cc1c(O)n(-c2ccccc2)c(=O)n(-c2ccccc2)c1=O,inactive
3,CC(=O)Nc1ccc([As](=O)(O)c2ccc([N+](=O)[O-])cc2)cc1,inactive
4,O=c1[nH]c(=S)n(-c2ccc(F)cc2)c(O)c1/C=N/N1CCOCC1,inactive
5,CCn1nc(-c2ccccc2)nc2c(=O)n(C)c(=O)nc1-2,1.12 µM (active)
6,Clc1ccccc1CN1CCN(c2cccc3[nH]ccc23)CC1,inactive
7,Cc1ccc(-n2c(O)c(C=N)c(=O)n(-c3ccc(C)cc3)c2=O)cc1,inactive
8,O=C1C=CC(=O)c2c(O)cccc21,4.47 µM (active)
9,CCC(=Nc1cccc(C(F)(F)F)c1)c1c(O)n(C)c(=O)n(C)c1=O,inactive
10,O=c1[nH]c(=S)[nH]c(O)c1N=Nc1cccc(S(=O)(=O)N2CCOCC2)c1,inactive
11,CC(C)C(N)C(=O)OCCOCn1cnc2c(=O)[nH]c(N)nc21 (stereo not drawn),0.705 µM (active)
12,CCC(=NCc1cccnc1)c1c(O)n(-c2ccccc2C)c(=O)[nH]c1=O,inactive
13,Cn1c(O)c(C=NCCN2CCN(C(=O)Nc3ccccc3)CC2)c(=O)n(C)c1=O,inactive
14,C=CCn1c(O)c(C(C)=Nc2ccc3c(c2)CCC3)c(=O)[nH]c1=O,inactive
15,Cc1onc(-c2c(Cl)cccc2Cl)c1C(=O)Nc1ccc2c(C(F)(F)F)cc(=O)oc2c1,inactive
16,CC(C)C[C@H]1C(=O)N2CCCC2[C@]2(O)O[C@](NC(=O)[C@@H]3C=C4c5cccc6[nH]cc(c56)CC4N(C)C3)(C(C)C)C(=O)N12 (stereo partly drawn),7.91 µM (active) and 7.05 µM (active)
17,Cn1c(O)c(C(=Nc2ccc(F)cc2)c2ccccc2Cl)c(=O)n(C)c1=O,inactive
18,CCCCn1c(O)c(/C=N/N2CCOCC2)c(=O)[nH]c1=S,inactive
19,CC[n+]1c(-c2ccccc2)c2cc(N)ccc2c2ccc(N)cc21,0.499 µM (active)
20,CCCC(=O)c1cc(CP(=O)(OCC)OCC)oc1C,inactive
21,CCCC(=O)c1ccc(CP(=O)(OCC)OCC)o1,inactive
22,CC(C)[C@@]1(NC(=O)[C@H]2CC3c4cccc5[nH]cc(c45)C[C@H]3N(C)C2)O[C@@]2(O)C3CCCN3C(=O)[C@@H](Cc3ccccc3)N2C1=O (stereo partly drawn),25 µM (active)
23,CN1CCN(c2nc(N)cc(=O)[nH]2)CC1,inactive
